# Source: PubChem
# Most compounds without a hit are left out; they make up all but 5.7% or so of the library.
# TGFb inhibitor: blocks TGF-b signaling | HepG2 CAGA-GFP TGF-b/SMAD3 reporter, GFP fluorescence, 18 h; TGF-beta stimulated, 500 pg/mL final | Potency, µM (top dose mostly 46.1 µM), usual class: inhibitors | hit rate 1.2% among 410,000 | AID 588855; also: nearly all actives have a fitted effect of over 65% in size
#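 Inhibition was scored as loss of TGF-beta-induced (500 pg/mL final, 18 hours, 37 degrees C) GFP in HEPG2 cells carrying a CAGA-GFP reporter, in DMEM with 1% FBS. Well GFP was summed per cell; Activity was normalised to unstimulated and stimulated DMSO wells, then concentration-response fitting.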
# ATXN2 expr inh: reduces ATXN2 reporter expression in HEK-293 cells. HEK-293 ATXN2-luciferase reporter, luminescence, 24 h. Potency, µM (series often up to 57 µM), most hits filed as inhibitors. hit rate 0.72% among 360,000; also: nearly all actives have a fitted effect of over 55% in size
#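 ATXN2-luciferase reporter cells (luciferase flanked by upstream and downstream ATXN2 gene portions) were treated 24 h at 37 °C with compounds at up to 57 uM. SteadyGlo luminescence gave expression; GF-AFC fluorescence gave viability.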
# IL-1B inflam inh: inflammasome signaling inhibition, IL-1 beta readout; hit rate 4.7% among 360,000; THP-1 LPS/ATP IL-1B secretion, AlphaLISA, 16 h; stronger effect = lower value; AID 743279; activity change, % at 57.5 µM; in the data active = activity change below about -50%; inconclusive = mostly about -30% to -49%
#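 THP-1 cells pretreated 1 hr with compounds (up to 57.5 uM final), then stimulated with LPS (250 ng/mL final) plus ATP (1.25 mM final); secreted IL-1B measured by AlphaLISA after 16 hr, decreased signal indicating inhibition.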
# ATXN viability: cell viability loss in ATXN counter-screen; S2 cells (HEK-293 line with an ATXN2-luciferase reporter) viability, CellTiter-Fluor protease fluorescence, 24 h; hit rate 0.49% among 400,000; Potency, µM (titrated, usually from 56.7 µM), most hits filed as cytotoxic; AID 651635; also: nearly all actives have a fitted effect of over 40% in size
# HepG2 tox-1: kills HepG2 cells in TGF-b inhibitor counter-screen; hit rate 0.76% among 410,000; HepG2 CAGA-GFP viability, ATP luminescence, 18 h; AID 588856; Potency, µM (top dose mostly 46.1 µM), most hits filed as cytotoxic
#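 CellTiter-Glo luminescence gave cytotoxicity after 18 hours at 37 degrees C. The cells were HepG2 CAGA-GFP in 1% FBS DMEM, stimulated with 500 pg/mL TGF-beta after compound addition. %Activity was normalised to no-cell wells (complete cell-killing) and DMSO (no toxicity), and curves were fitted and classified.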
# TGFb confirm: confirmation of TGF-b signaling inhibitors in HepG2 reporter cells; shares compounds with TGFb inhibitor; HepG2 CAGA-GFP TGF-b reporter, GFP fluorescence, 18 h; cells stimulated with TGF-beta, 500 pg/mL; Potency, µM (series often up to 46.1 µM), hits mostly inhibitors; hit rate 63% among 1,600; also: nearly all actives have a fitted effect of over 65% in size
# HepG2 tox-2: toxic to HepG2 cells in TGF-b counterscreen; shares compounds with TGFb inhibitor; AID 720535; Potency, µM (titrated, usually from 46.1 µM), most hits filed as inhibitors; hit rate 27% among 1,600; HepG2 CAGA-GFP viability, ATP luminescence, 18 h; cells stimulated with TGF-beta, 500 pg/mL; also: nearly all actives have a fitted effect of over 70% in size
# CCL64 TGFb inh: blocks TGF-b signaling in CCL64 reporter cells. CCL64 CAGA-GFP reporter, TGF-b stimulated, GFP fluorescence, 18 h. Potency, µM (titrated, usually from 46.1 µM), actives largely listed as inhibitors. hit rate 41% among 1,600. shares compounds with TGFb inhibitor. AID 720536; also: nearly all actives have a fitted effect of over 65% in size
# COP TGFb inh: validation of TGF-b inhibitors in HepG2 COP promoter reporter | AID 720537 | hit rate 3% among 1,600 | Potency, µM (highest dose often 46.1 µM), most hits filed as inhibitors | HepG2 COP-GFP TGF-b reporter, GFP fluorescence, 18 h; cells stimulated by added recombinant TGF-beta | shares compounds with TGFb inhibitor; also: nearly all actives have a fitted effect of over 70% in size
# Hits are given with their value; 0 = inactive; ? = inconclusive; - = no result shown; [ ] = remark or other dose. Unless noted, calls follow the shape of the dose curve; as a rule, active = well fitted curve in the direction sought with a large enough effect; inconclusive = small, poorly fitted or top-dose-only effect, or another doubt; inactive = no such curve, though single readings can be large; an effect the other way counts as inactive or inconclusive.
SMILES,TGFb inhibitor,ATXN2 expr inh,IL-1B inflam inh,ATXN viability,HepG2 tox-1,TGFb confirm,HepG2 tox-2,CCL64 TGFb inh,COP TGFb inh
COc1cc(SC)ccc1C(=O)Nc1ccccc1,0,0,0,0,0,-,-,-,-
COc1cc(/C=C(/C(=O)c2cccs2)c2nc3ccccc3[nH]2)ccc1O,16µM,?,-106,?,0,7.3µM,13µM,13µM,0
COc1cc(-c2nnc(SCCOc3ccc(Cl)cc3)o2)cc(OC)c1OC,0,0,-,0,0,-,-,-,-
CCOC(=O)c1ccc(-n2[nH]c(-c3ccccc3)cc2=O)cc1,?,?,-88,0,10µM,16µM,?,?,0
COc1ccc(-n2c(N)c(C(=O)NCc3ccco3)c3nc4ccccc4nc32)c(OC)c1,?,0,0,0,0,-,-,-,-
COc1ccc(CCNC(=O)c2cnc3sc(N4CCC(C)CC4)nn3c2=O)cc1OC,0,0,-,0,0,-,-,-,-
CCN(CC)C(=O)[C@H]1C[C@H](CC(=O)NC/C=C(\C)CCC=C(C)C)C(=O)N2CCc3c([nH]c4cc(-c5ccco5)ccc34)[C@]12C,8.9µM,?,-65,?,0,?,?,13µM,0
NC1=C(Br)C(=O)c2ncccc2C1=O,2.82µM,5.32µM,-97.6,13.4µM,2.82µM,1.16µM,3.26µM,4.61µM,4.61µM
COc1ccc(C(=O)C(CCC(CNC(C)(C)C)C(=O)c2ccc(OC)cc2)CNC(C)(C)C)cc1 (centres undefined),7.08µM,?,-100.9,?,0,?,18.4µM,4.11µM,?
CN(C)S(=O)(=O)c1ccc2c(c1)C(=Cc1cc3c([nH]1)CCCC3)C(=O)N2,-,0,-,-,-,-,-,-,-
Cc1ccccc1-c1noc(-c2ccc(N3CCN(C)CC3)c([N+](=O)[O-])c2)n1,?,0,-,0,0,-,-,-,-
Nc1cc2nn(-c3ccccc3)nc2cc1Cl,2.2µM,0[11.3 µM],0,0,0,3.3µM,1.8µM,0,0
CCOC(=O)c1c(-c2cccs2)csc1N,?,0,0,0,0,0,0,0,0
COc1ccc(C(CCNCc2ccc(F)cc2)c2ccc(F)cc2)cc1 (centres undefined),2.82µM,?,0,?,7.94µM,?,16.4µM,?,?
O=S(=O)(c1cccc(-c2csc(-c3ccccc3)n2)c1)N1CCOCC1,0,0,0,0,0,-,-,-,-
Cc1cc(C)cc(NC(=O)CCN2C(=O)c3ccccc3Sc3ncccc32)c1,0,-,-,-,0,-,-,-,-
COc1ccc(N(CC(=O)Nc2ccc(Cl)cc2)S(=O)(=O)c2c(C)n[nH]c2C)cc1,?,0,0,0,0,-,-,-,-
Cc1cccc(NC(=O)/C=C/c2ccc([N+](=O)[O-])s2)c1,?,8.91µM,-97.1,8.91µM,0,?,5.17µM,2.59µM,0
Cc1ccc(CNc2nc(NCc3ccccc3)nc3ccsc23)c(C)c1,5.01µM,?,-88.3,?,0,?,?,14.6µM,?
CC(=O)NC(CCS(C)(=O)=O)C(=O)Nc1cccc(Cl)c1Cl (centres undefined),0,0,0,0,0,-,-,-,-
Nc1ncnc2c1ncn2C1C=C(CO)C(O)C1O (centres undefined),8.91µM,?,0,?,10µM,?,0.13µM,?,0
CCCCOc1ccc(C(=O)NCc2cn3cccc(C)c3n2)cc1,0,-,-,-,0,-,-,-,-
CC(=O)c1cccc(-c2cnc3c(NC=O)cc(-c4ccccc4F)cn23)c1,6.3µM,?,0,0,0,6.5µM,0,1.5µM,0
COc1ccc(C=C2C(=O)OC(C)(C)OC2=O)cc1OC,0,-,0,0,0,-,-,-,-
COc1ccc(C(=O)CSc2cc(C)nc(SCC(=O)c3ccc(C)cc3)n2)cc1,?,0,0,0,0,?,0,0,0
SMILES,TGFb inhibitor,ATXN2 expr inh,IL-1B inflam inh,ATXN viability,HepG2 tox-1,TGFb confirm,HepG2 tox-2,CCL64 TGFb inh,COP TGFb inh
COc1cccc(CC(=O)N(CCC2=CCCCC2)c2c(N)n(Cc3ccccc3)c(=O)[nH]c2=O)c1,0,0,0,?,0,-,-,-,-
CC(Nc1ccccc1CO)C(=O)Nc1cccc(Cl)c1Cl (centres undefined),4µM,?,0,0,0,5.2µM,2.1µM,0,0
N#Cc1ccc(NC(=O)Nc2ccc(Oc3ccc(NC(=O)Nc4ccc(C#N)cc4)cc3)cc2)cc1,5.6µM,?,-80,?,0,4.6µM,?,0,0
O=C(N=Nc1c(O)[nH]c2ccc(Br)cc12)c1ccccc1-n1cccc1,?,?,0,-,0,7.31µM,?,18.4µM,0
S=C(NCCCN1CCOCC1)N1CCN(c2nc(-c3ccc(Cl)cc3)cs2)CC1,12.6µM,3.16µM,-70.4,-,11.2µM,-,-,-,-
Cc1ccc(CNc2nc(-c3cccs3)nc3ccccc23)cc1,?,0,0,0,0,-,-,-,-
COCCN=C1N[C@@H](c2ccc(Br)cc2)C(C(=O)OC)=C(C)N1Cc1ccccc1,10µM,?,?,?,0,?,?,?,0
Cc1c(CN(C)C(=O)c2cc(-c3ccccc3)nc3ccc(Br)cc23)cnn1C,0,22.4µM,-,?,0,-,-,-,-
CN1[C@@H]2CC[C@H]1CC(OC(=O)[C@@H](CO)c1ccccc1)C2 (some centres undefined),-,-,-,0,-,-,-,-,-
C=CC[n+]1cccc2cc(Br)ccc21,0,-,-,-,0,-,-,-,-
COc1cc(OC)cc(C(=O)Nc2ccc3nc(N4CCCCC4)cc(C)c3c2)c1,0,?,-,0,0,-,-,-,-
COc1ccc(C2CC(c3ccc(OC)cc3O)=NN2C(=O)c2ccccc2)cc1 (centres undefined),0,0,0,0,0,-,-,-,-
CCOC(=O)C1=C(C)C(c2ccc(OC)cc2)NC(=S)N1 (centres undefined),0,0,0,0,0,-,-,-,-
COc1ccc2nc(NC(=O)c3ccc([N+](=O)[O-])o3)sc2c1,8.91µM,0,-87.9,?,0,2.31µM,20.6µM,11.6µM,0
O=C1CCCN1CCCNc1nc(NCc2ccccc2)nc2ccsc12,3.16µM,0,?,0,0,2.91µM,7.31µM,5.17µM,0
Cc1ccc(-c2nc(CS(=O)CC(=O)N3CCN(c4ccc(Cl)cc4)CC3)c(C)o2)cc1 (centres undefined),0,?,-,?,0,-,-,-,-
